The entries come from a sample that favours hits as a whole.
Pf Dd2 inh = Plasmodium falciparum Dd2 growth inhibition | Potency, µM (highest dose often 28.9 µM), for the others: at the highest dose activity, negative = inhibition, actives largely listed as inhibitors | 120,000 tested, 4.3% active | P. falciparum Dd2 growth, SYBR Green, 72 h; active = well fitted inhibition curve with a large enough effect;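 note: plate controls were DMSO vehicle for no effect and reference drug for full effect; nearly all actives have a fitted effect of over 65% in size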
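Readout: SYBR Green fluorescence, 485 nm excitation, 535 nm emission, after ~16 h lysis at 37C. Before that, Dd2-infected red cells (2.5% hematocrit) grew 72 h with compound, 29 uM top final concentration.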
* = called active by the depositor; i = inactive; [ ] = another dose, or the depositor's remark. Potency is the fitted concentration of half-maximal effect.

SMILES	Pf Dd2 inh
Cc1ccc(NC(=O)C2CCCN(c3nnc(C)c4c(C)n(-c5ccccc5)nc34)C2)cc1Cl (stereo not drawn)	24%
COc1ccc(NC(=O)Cn2cccc2-c2nc(-c3ccc4c(c3)OCO4)no2)cc1OC	-24%
O=C(CCc1nnn2c1CN(C(=O)c1ccccc1F)CC2)NC1CC1	6%
O=C(Nc1cc(F)cc(F)c1)N1CCCC1c1nncn1C1CCCC1 (stereo not drawn)	-3%
Cc1ccc(C)c(N2CCN(c3nc4ccccc4c(=O)n3-c3ccccc3)CC2)c1	i
Cc1cccc(C)c1NC(=O)c1cccc(CN2CCCC2C)c1 (stereo not drawn)	10µM*
COc1ccc(-c2cnc(Nc3ccc(CN4CCN(C)CC4)cc3)c3c2CCO3)cn1	6.3µM*
CNc1ccc(-c2nc(-c3ccccn3)no2)cc1[N+](=O)[O-]	-25%
CC(C)CNC(=O)c1cc(C2CC2)nc2c1c(C1CCCN1)nn2-c1ccccc1 (stereo not drawn)	4.5µM*
CCCCN(C)CCCNC(=O)Cn1ncc2c3ccccc3n(Cc3ccccc3F)c2c1=O	5.6µM*
CCOC(=O)C1=C(C)N=C2SCCC(=O)N2C1c1ccc(OCc2ccccc2)cc1 (stereo not drawn)	61%
COc1cc2c(cc1OC)C(CC(=O)O)N(C(=O)Nc1cc(OC)c(OC)c(OC)c1)CC2 (stereo not drawn)	i
CCOc1ccc2c(c1)c(=O)c(C(=O)c1ccc3c(c1)OCO3)cn2Cc1ccc(F)cc1	-26%
COC(=O)c1ccc2nc(CO[C@H]3CN(Cc4ccc5ccccc5n4)C[C@H]3F)[nH]c2c1	8.9µM*
CCCn1cnnc1-c1nc2c([nH]1)CC(c1ccccc1OC)CNC2=O (stereo not drawn)	-10%
CCc1nc2c(c(-c3ccc(OC)cc3)n1)CCN([S+](=O)([O-])c1cccs1)CC2	-14%
Cc1ccccc1-c1nc(-c2c(C)noc2C)cc2cc(CO)oc12	-30%[44.1 µM]
O=C(NCCc1ccncc1)C1CN(C(=O)c2ccc(F)c(F)c2)CC12CCOCC2 (stereo not drawn)	-4%
C=CCN1CCN(C(=O)C2CCN(C(=O)N3CC4CC(C3)[C@H]3CCCC(=O)N3C4)CC2)CC1 (stereo partly drawn)	6%
CCCN1CCN(CCCNC(=O)c2cc3c(s2)-c2ccccc2OC3)CC1	i
CCOc1ccc2c(n1)CCN(C(=O)C1(c3ccccc3)CC1)C2	10µM*
CC1=C(C(=O)Nc2ccccc2)C(c2cc(Br)ccc2F)n2ncc(C(=O)Nc3ccccc3)c2N1 (stereo not drawn)	1.1µM*
CCOC(=O)C1=C(C)N=C2SC=C(CC(=O)N3CCC(C)CC3)N2C1c1cccc(OC)c1 (stereo not drawn)	-18%
O=C(c1ccoc1)N1CC(c2nnc(-c3ccncc3)o2)C2(CCOCC2)C1 (stereo not drawn)	5%
CCCCCCSc1nnc2c(n1)OC(C)Nc1ccc(Br)cc1-2 (stereo not drawn)	4%
SMILES	Pf Dd2 inh
O=C1CC2CCN(C(=O)C3CCCC3)CC2CCN1 (stereo not drawn)	25%[44.1 µM]
COc1ccc(-c2cc(N3CCCC(NC(=O)c4cccc(Br)c4)C3)n[nH]2)cc1 (stereo not drawn)	10µM*
CN1C(=O)CS(=O)(=O)C12CCN(C(=O)c1ccncc1)CC2	-1%
Cc1ccccc1-c1nccn2c(C3CN(Cc4ccccc4O)C3)ncc12	0.35µM*
O=C(N[C@H]1CCN2C(=O)c3cc(/C=C/c4ccccc4)ccc3NC(=O)[C@H]12)c1cnccn1	-14%[44.1 µM]
CN1CCC(N[C@@H]2CCC[C@@H](C(=O)NC3CC3)CC(=O)N(C)C2)CC1	18%[44.1 µM]
CCC[C@@H]1CN(Cc2[nH]cc(C)c(=O)c2C)C[C@H]1C(=O)O	-5%
COc1cc2c(cc1OC)C(CNC(=O)CC(C)C)N(C(=O)NC(C)C)CC2 (stereo not drawn)	i
CCn1nccc1C(=O)N1CCC(N2C(=O)C3(CCCCC3)C2c2ccncc2)CC1 (stereo not drawn)	i
O=C(c1ccc(Br)o1)N1c2ccccc2CC1c1nnc(C2CCOCC2)o1 (stereo not drawn)	i
CC(C)CCN1CC2(CCN(C(=O)CCC3NC(=O)NC3=O)CC2)OC1=O (stereo not drawn)	-7%
O=C(CN1CC2CC(C1)[C@H]1CCCC(=O)N1C2)N1CCc2ccccc21 (stereo partly drawn)	-11%
CCN1CCC(N2CCCC(N3CCN(c4ccccc4OC)CC3)C2)CC1 (stereo not drawn)	i
Cc1ccc(Nc2c3c(nc4nncn24)CCC3)cc1C	10µM*
O=C1C(O)C2(CCCCC2)N1C1CCNCC1 (stereo not drawn)	10%
COc1ccc(OCC(=O)N2CCC(Cc3nc(-c4ccc(OC)cc4)no3)CC2)cc1	11µM*
CCCN1CCC2(CCN(C(=O)OC)CC2)Oc2ccccc21	i
O=C(c1ccc(CSc2ncccn2)o1)N1CCC2(CCOCC2)CC1	-3%
COc1ccc(CN2COc3ccc4c(C)cc(=O)oc4c3C2)cc1	10µM*
CCN(CC)Cc1cnc2c(C(=O)Nc3ccc(OC)cc3)cnn2c1	-28%
CCOc1ccccc1NC(=O)N1CCCCCCNC(=O)CC1c1ccccc1 (stereo not drawn)	-41%
O=C(CC[C@H]1NC(=O)c2ccccc2NC1=O)NCCCc1nnc2ccccn12	-13%
CCCNC(=O)CC1Sc2ncccc2N(CC)C1=O (stereo not drawn)	i
CCN(CC)C(=O)Cn1cc(SCC(=O)Nc2cccc(C)c2)c2ccccc21	-4%
COc1cc2c(c(OC)c1OC)C(c1cc3c(cc1Cl)OCO3)CC(=O)N2 (stereo not drawn)	-25%
SMILES	Pf Dd2 inh
CCOC(=O)c1c(NC(=O)c2ccc(S(=O)(=O)N(C)C3CCCCC3)cc2)sc2c1CCN(C(C)C)C2	11µM*
CCC(=O)N1CC(n2cc(C(=O)NCC3CC3)nn2)C1	-5%
COCc1cc(NCC(O)COc2ccc(Cl)c(C)c2)ncn1 (stereo not drawn)	-3%
CC(C)(C)NC(=O)C[C@@H]1CCNC[C@@H]1Cc1cc(-c2ccc(C(C)(C)C)cc2)on1	4µM*
CCCc1noc(-c2ccn3c(CNC(=O)c4cc(F)ccc4F)nnc3c2)n1	-4%
CCNC(=O)C1N(C(C)C)C(=O)C12CCCCC2 (stereo not drawn)	-9%
CCC1(C(=O)NC2CCCCCC2)CCCCC(=O)N1 (stereo not drawn)	6%
COc1ccccc1CNC1(Cc2cc(C(C)(C)C)on2)COC1	-9%[44.1 µM]
O=C(COc1cccc(-c2nnc3n2CCCC3)c1)NCc1ccc(F)cc1	-9%
NCC(=O)N1Cc2ccccc2CC2(CCN(CC3CCNC3)C2)C1 (stereo not drawn)	15%
O=C(NCCN1CCOC1=O)c1cn(CCC2CCCCN2)nn1 (stereo not drawn)	7%
O=C(c1ccnnc1)N1CC(F)(F)C[C@H]1c1nc(C2CC2)no1	29%
CNC(=O)[C@@H](c1ccc(OC)cc1)N1CCC[C@H]1C(=O)NC1CCCC1	29%[44.1 µM]
COc1cccc(Nc2ccc3c(n2)C(C)(C(=O)NCCc2cnc[nH]2)CN(C)C3)c1 (stereo not drawn)	-2%[44.1 µM]
O=C(NC1CC1)c1nc(-c2cccc(C(F)(F)F)c2)c2ccccn12	-19%
Cc1ccc(NC(=O)Cn2c(-c3ccc(F)cc3)nc(C)c(CCO)c2=O)c(Cl)c1	i
CNS(=O)(=O)CCNc1nc(-c2ccccn2)nc2c1c(C)nn2C	-6%
CCOc1ccc(CN2C(=O)c3ccccc3Sc3ccc(C(=O)O)cc32)cc1	93%
CN(c1ccccc1)c1ccc2c(n1)CN(Cc1ccc(F)cc1)C(=O)CO2	i
CCN1C(=O)CCN(C(=O)CCC2CCCC2)CC12CCOCC2	-13%
CCN(CC)C(=O)C1=C(C)Nc2nc3ccccc3n2C1c1cccc(Cl)c1 (stereo not drawn)	11µM*

Compound activity deposited in PubChem by National Center for Advancing Translational Sciences (NCATS).
